The list is not random: actives were taken first. Their share in the collection is about 19%.
TDP1 cell noCPT: qHTS for Inhibitors of human tyrosyl-DNA phosphodiesterase 1 (TDP1): qHTS in cells in absence of CPT; 420,000 compounds, 15% hits; DT40 Tdp1-/- hTDP1 cells, no CPT, ATP luminescence, 48 h; Potency, µM (doses to about 46.2 µM), inactives show top-dose activity change, negative = growth inhibition, hits mostly inhibitors; further: potency means the concentration at half of the fitted maximal effect; nearly all actives have a fitted effect of over 55% in size
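Luminescent ATP content (CellTiter-Glo) served as the growth readout. Knockout chicken DT40 cells expressing human TDP1 were exposed to compounds without camptothecin for a minimum 48 hr at 37 °C.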
IL-1B inflam inh: qHTS for Inhibitors of Inflammasome Signaling: IL-1-beta AlphaLISA Primary Screen; THP-1 LPS/ATP IL-1B secretion, AlphaLISA, 16 h; active compounds read low; activity change, % at 57.5 µM; 360,000 compounds, 4.7% hits; AID 743279, 2014; in the data active means activity change below about -50%; inconclusive means mostly about -30% to -49%
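Secreted IL-1B measured by AlphaLISA bead assay after 16 h compound exposure of THP-1 cells; compounds (final up to 57.5 uM) added 1 h before LPS (250 ng/mL) and ATP (1.25 mM) stimulation; lower signal means less secretion.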
HT1080 IDH1KD tx: qHTS for induction of synthetic lethality in tumor cells producing 2HG: qHTS for the HT-1080-IDH1KD cell line | 360,000 compounds, 2% hits | AID 686971, 2013 | HT-1080 IDH1 knockdown viability, ATP luminescence, 48 h | Potency, µM (doses to about 46.1 µM), without a hit: at the top dose activity, negative = toxicity, most hits filed as cytotoxic;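 further: potency means the concentration at half of the fitted maximal effect; 0% = DMSO wells and -100% = cell-free medium wells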
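IDH1KD HT-1080 cells, 750/well, RPMI + 5% FBS; compound pinned after 2 h settling; 48 h, 37 °C; CellTiter-Glo luminescence; % activity normalised to DMSO and no-cell wells; curves fitted, classed by r2 and efficacy.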
TDP1 cell CPT: qHTS for Inhibitors of human tyrosyl-DNA phosphodiesterase 1 (TDP1): qHTS in cells in presence of CPT; chicken DT40 Tdp1-/-;hTDP1 cells + 20 nM CPT, ATP luminescence, 48 h; Potency, µM (highest dose often 46.2 µM), inactives show at the top dose activity change, negative = growth inhibition, most hits filed as inhibitors; 420,000 compounds, 12% hits; AID 686979, 2013; further: potency means the concentration at half of the fitted maximal effect; nearly all actives have a fitted effect of over 55% in size
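Chicken DT40 Tdp1-/- cells stably complemented with human TDP1 were seeded at 400 cells/well in medium containing 20 nM camptothecin, exposed to pin-transferred compounds, and grown at 37 °C for at least 48 hr. Viability was read as ATP luminescence.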
HT1080-NT tox: qHTS for induction of synthetic lethality in tumor cells producing 2HG: qHTS for the HT-1080-NT fibrosarcoma cell line. Potency, µM (highest dose often 46.1 µM), without a hit: at the highest dose activity, negative = less viability, actives largely listed as cytotoxic. HT-1080-NT fibrosarcoma viability, CellTiter-Glo ATP luminescence, 48 h. 360,000 compounds, 1.6% hits;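 further: NT is the 2HG producing partner of a matched IDH1 knockdown line; potency means the concentration at half of the fitted maximal effect; 0% = DMSO-treated cells and -100% = media-only wells without cells; nearly all actives have a fitted effect of over 55% in size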
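Read-out is CellTiter-Glo luminescence after 10 minutes at room temperature, following 48 hours' compound treatment of HT-1080-NT cells (750 cells/well, RPMI, 5% FBS, 37 degrees C).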
ELG1 DNA repair: qHTS screen for small molecules that inhibit ELG1-dependent DNA repair in human embryonic kidney (HEK293T) cells expressing luciferase-tagged ELG1; AID 504467, 2011; HEK293T ELG1-luciferase reporter, luminescence, 16 h; DNA damage induced by 5-fluorouridine; Potency, µM (doses to about 46.1 µM), for the others: top-dose activity change, negative = inhibition, actives largely listed as inhibitors; 330,000 compounds, 2.3% hits; further: potency means the concentration at half of the fitted maximal effect; nearly all actives have a fitted effect of over 55% in size
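DMSO vehicle served as the neutral condition. Each well held 2,000 cells given 5-fluorouridine plus compound; after 16 hr at 37 °C/5% CO2, ONE-Glo was added and luciferase measured 30 min later.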
The depositor's hits bear a star; i = inactive; ? = inconclusive; . = no result shown; [ ] = dose if it differs, or a comment. Unless noted, the call rests on the fitted dose curve; in most records, active means well fitted curve in the direction sought with a large enough effect; inconclusive means small, poorly fitted or top-dose-only effect, or another doubt; inactive means no such curve, though single readings can be large; an effect the other way counts as inactive or inconclusive. Unless noted, on the % scale 0 is the no-effect control and ±100 the full control effect.

SMILES	TDP1 cell noCPT	IL-1B inflam inh	HT1080 IDH1KD tx	TDP1 cell CPT	HT1080-NT tox	ELG1 DNA repair
COc1cccc(CN2CCNC(=O)C2CC(=O)NCC(C)(C)N2CCOCC2)c1OC (centres undefined)	-0.6%	i	28.8%	5.7%	11.2%	-2.2%
N#CC1=C(N)Oc2c(ccc3ccccc23)C1c1ccsc1 (centres undefined)	0.581µM*	13.1	5.8µM*	0.82µM*	13µM*	?
COc1ccc(N2CCN(CCNC(=O)Nc3ccc(C)cc3Cl)CC2)cc1	?	-23.0	-3.8%	?	-4.3%	-5.3%
CN(C)c1ccc(C2C3CCCc4ccccc4C3=NN2C)cc1 (centres undefined)	?	26.1	13.2%	?	10.5%	?
Cc1ccc(S(=O)(=O)n2cc(CO)c3ccccc32)cc1	?	-0.1	-0.9%	?	-22.5%	.
CC(=O)c1sc(NCCOc2ccc(C)cc2)nc1C	14.6µM*	35.6	-2.2%	?	4.1%	21.9%
Cc1cnc(CNc2ccnc(-c3ccccc3CN(C)C)n2)cn1	-2.1%	.	.	1.1%	.	.
O=S(=O)(O)Sc1ccccc1	20.6µM*	-98.6*	?	23.1µM*	-11.2%	.
O=C(NC(=S)Nc1nc2ccccc2s1)c1cccs1	18.4µM*	21.3	-0.8%	16.4µM*	-1.0%	?
CCNc1nc(SCCOc2ccc(C)cc2)nc(N(C)C)n1	20.6µM*	41.3	-28.1%	16.4µM*	-18.1%	-19.8%
Fc1cccc(CSc2ccc(-c3cccs3)nn2)c1	?	.	.	-28.5%	.	.
Cc1c(C(=O)NCC2CCCO2)oc2ccc3c(c12)C(=O)CC(C)(C)O3 (centres undefined)	?	17.1	1.4%	-21.6%	2.8%	?
O=C(Nc1ncccn1)c1ccc(Cl)c([N+](=O)[O-])c1	8.4%	53.3	-18.6%	15.4%	-4.1%	-22.3%
CCN(CC)c1nc(OCCNC(=O)Nc2ccccc2)nc(N(CC)CC)n1	?	-63.4*	18.4µM*	?	20.6µM*	18.4µM*
Cc1c(Cl)cccc1-c1ccc(C(=O)N2CCN(c3ccc([N+](=O)[O-])cc3)CC2)o1	25.9µM*	-29.7	15.3%	?	21.4%	16.4µM*
O=C(c1cc(C2CC2)nn1-c1ccccc1)N1CCN(c2ccccn2)CC1	?	-62.6*	-0.6%	?	4.0%	0.3%
Cc1ccc(C2c3[nH]c4ccccc4c3CCN2C(=O)CCc2ccccc2)cc1 (centres undefined)	20.6µM*	.	.	?	.	.
Cc1[nH]n(-c2ccccc2)c(=O)c1C=Nc1cccc2cccnc12	0.92µM*	55.9	?	0.651µM*	-21.3%	?
CCN(C(=O)CN1CCCC(C)C1)c1c(N)n(Cc2ccccc2)c(=O)[nH]c1=O (centres undefined)	4.8%	33.8	-1.2%	1.4%	1.1%	10.6%
Cc1ccc(S(=O)(=O)NC(=O)Nc2ccc(N(C)C)cc2)cc1	16.4µM*	-80.0*	?	20.6µM*	-29.3%	?
CCOc1ccccc1N(C)C(=O)Cn1cnc2onc(-c3ccc(F)cc3)c2c1=O	20.6µM*	.	.	?	.	.
CCn1c(=N)n(CC(=O)OC)c2ccccc21	0.8%	24.7	15.0%	0.4%	9.5%	2.3%
O=[N+]([O-])c1ncn(Cc2c(Cl)cccc2Cl)n1	?	41.0	-1.0%	18.4µM*	-1.6%	-17.4%
O=c1[nH]c2cc3ccccc3cc2nc1-c1nnnn1Cc1ccccc1	23.1µM*	42.5	-3.2%	?	4.0%	.
Cc1cccc(C)c1NS(=O)(=O)c1ccc(-c2cnc(C3CC3)o2)cc1	0.116µM*	49.6	0.164µM*	0.0058µM*	0.082µM*	1.3%
SMILES	TDP1 cell noCPT	IL-1B inflam inh	HT1080 IDH1KD tx	TDP1 cell CPT	HT1080-NT tox	ELG1 DNA repair
O=S(=O)(Nc1cccc(Cl)c1)c1ccc2[nH]c3c(c2c1)CCCCCC3	?	.	.	16.4µM*	.	.
COc1ccc(NC(=O)N(C)C[C@H]2OCCCC[C@@H](C)Oc3ccc(NC(=O)c4ccccc4)cc3C(=O)N([C@H](C)CO)C[C@@H]2C)cc1	20.6µM*	.	-12.1%	?	3.2%	.
CCN(CCN(C)C)C(=O)c1ccc2c(c1NCCO)C(=O)c1ccccc1C2=O	23.1µM*	-29.7	?	?	?	17.1%
Cn1c(=O)n(C)c2cc(/C=C3/SC(=O)N(CC(=O)N4CCOCC4)C3=O)ccc21	-13.3%	6.7	7.5%	2.8%	13.2%	?
CCCCn1nc(C(=O)NCC(c2cccs2)N2CCOCC2)c2ccccc2c1=O (centres undefined)	20.6µM*	5.7	-1.0%	?	0.3%	18.3µM*
O=C(CSC1=NCCN1)NC1CCCCCC1	18.4µM*	-96.8*	-16.5%	?	-5.7%	?
COc1ccc(CN2CCN(C(=O)CCC(=O)Nc3nnc(C4CCCCC4)s3)CC2)cc1F	?	-21.8	-11.6%	16.4µM*	-17.4%	5.8µM*
Cc1ccc(NC(=O)CSc2nnc(-c3nnn(-c4ccc(F)cc4)c3C)o2)cc1Br	-12.8%	.	.	?	.	.
CCc1ccc(NS(=O)(=O)c2ccc3[nH]cc(C(=O)NCC4CCCO4)c(=O)c3c2)cc1 (centres undefined)	-7.7%	2.5	-24.6%	-15.2%	-1.6%	?
Cc1ccc(NC(=O)C2CCCN(C(=O)c3ccc(Cl)cc3)C2)cc1 (centres undefined)	?	-18.6	-7.0%	?	-18.0%	-11.0%
CC1CN(CC(=O)Nc2ccc(S(N)(=O)=O)cc2)CC(C)O1 (centres undefined)	-0.4%	1.7	16.5%	-5.2%	25.4%	-0.7%
CCOC(=O)C1=C(c2ccccc2)N=c2s/c(=C\c3cc(OC)c(OC)c(OC)c3)c(=O)n2C1c1cccs1 (centres undefined)	6.51µM*	-2.3	-2.4%	?	-8.9%	-11.5%
c1csc(CNc2nc(-c3cccs3)nc3ccccc23)c1	-9.9%	-21.8	?	0.4%	-28.8%	0.9%
CC1Cc2cc(S(=O)(=O)N3CCN(c4ccccc4)CC3)ccc2N1C(=O)C1CC1 (centres undefined)	?	-5.7	0.9%	?	-0.9%	?
Cc1ccc(NS(=O)(=O)c2ccc(OCC(N)=O)cc2)cc1	-5.7%	23.3	-5.9%	16.4%	13.5%	-4.8%
O=C(NCCc1ccc(O)c(Br)c1)c1ccc(Br)o1	-22.7%	-0.3	-2.1%	-13.2%	-0.9%	.
